Assay results as given in PubChem BioAssay (NCATS).
Records with an inconclusive call do not appear. Unmarked numbers belong to inactive results. The source made the active and inactive calls. Calls come from the whole dose curve; as a rule, active = well fitted inhibition curve with a large enough effect; inconclusive = small, poorly fitted or top-dose-only effect; inactive = no such curve, though single readings can be large or run the other way.

Test: HTS Assay for Allosteric Antagonists of the Human D2 Dopamine Receptor: Hit Validation in HTRF (AID 624455);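 note: stable D1 dopamine receptor cell line scored for blocking the D1 response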
Conditions: Cells stably expressing D1 dopamine receptor, inhibition mode; series mostly up to 46.1 µM; activity, negative = inhibition: at the top concentration
From the text: Dopamine receptors (DARs) are involved in the etiology and/or therapy of a number of neuropsychiatric and endocrine disorders. For instance, all receptor-based antiparkinsonian drugs work via stimulating the D2 DAR subtype whereas all FDA-approved antipsychotic agents are antagonists of this receptor. […] There are three different types of allosteric modulators that we are seeking, two of which will stimulate or augment receptor signaling, allosteric agonists and potentiators, while the third, allosteric antagonists, will attenuate receptor signaling. The present primary screening assay measures compound antagonism after an EC80 addition of dopamine by tracking calcium flux in a […], inducible Hek293 Trex D2 cell line. This assay measures activity of the hits in the D1 HTRF assay.
NIH Chemical Genomics Center [NCGC]
NIH Molecular Libraries Probe Centers Network [MLPCN]
Assay Submitter (PI): David Sibley
Cells stably expressing the D1 dopamine receptor will be run in an HTRF assay and compounds will be examined for the ability to inhibit the D1 mediated response.
% is set by controls: 0 for no effect and ±100 for the full control effect; potency is the fitted concentration of half-maximal effect.

Compound	activity, negative = inhibition	Potency
CC(C)(Sc1ccc(CCN(CCCCC2CCCCC2)C(=O)NC2CCCCC2)cc1)C(=O)O	-1.4%	
O=C1CCC(N2C(=O)c3ccccc3C2=O)C(=O)N1 (stereo not given)	-3.67%	
CC(C)C[C@H](NC(=O)[C@@H](O)[C@H](N)Cc1ccccc1)C(=O)O	-80.5%	
NC(=O)c1cnccn1	22.3%	
C1COC(NC(C2CC2)C2CC2)=N1	-2.68%	
NNCCc1ccccc1	3.21%	
CCN(CC)CCCC(C)Nc1ccnc2cc(Cl)ccc12 (stereo not given)	10.8%	
Cc1ccccc1C(OCCN(C)C)c1ccccc1 (stereo not given)	2.15%	
Cc1cnc(NC(=O)C2=C(O)c3ccccc3S(=O)(=O)N2C)s1	-1.69%	
N[C@@H]1CONC1=O	-7.12%	
O=c1[nH]cnc2[nH]ncc12	-6.24%	
CC(C[N+](C)(C)C)OC(N)=O (stereo not given)	2.13%	
N=c1nc(N2CCCCC2)cc(N)n1O	8.5%	
O=C(Nc1nc2ccccc2n1CCN1CCOCC1)c1cccc([N+](=O)[O-])c1	3.46%	
Nc1nc2ccc(OC(F)(F)F)cc2s1	-20.1%	
CC(C)NCC(O)COc1ccc(COCCOC(C)C)cc1 (stereo not given)	3.3%	
Cc1oncc1C(=O)Nc1ccc(C(F)(F)F)cc1	6.35%	
NC[C@H](O)c1ccc(O)c(O)c1		291 nM (active)
CCn1cc(C(=O)O)c(=O)c2cc(F)c(N3CCNC(C)C3)c(F)c21 (stereo not given)	1.27%	
CC(C)(C)NCC(O)c1ccc(O)c(CO)c1 (stereo not given)		inactive

Compound	activity, negative = inhibition	Potency
Cc1ccc(N(CC2=NCCN2)c2cccc(O)c2)cc1	-3.07%	
O=c1n(CCCN2CCN(c3cccc(Cl)c3)CC2)nc2ccccn12	7.88%	
OC(CCN1CCCCC1)(c1ccccc1)C1CC2C=CC1C2 (stereo not given)	-3.28%	
OC(CN1CCC(Cc2ccc(F)cc2)CC1)c1ccc(Cl)cc1 (stereo not given)	6.72%	
CC(=O)Oc1ccccc1C(=O)O	-2.29%	
NS(=O)(=O)c1cc2c(cc1Cl)NC=NS2(=O)=O	-1.06%	
CCCC(CCC)C(=O)O	-32.3%	
Cc1cccc(-c2[nH]c(C(C)(C)C)nc2-c2ccc3nccnc3c2)n1	-1.99%	
Cc1[nH]c(=O)c(C#N)cc1-c1ccc2nccn2c1	-0.224%	
O=C1CCc2cc(OCCCCc3nnnn3C3CCCCC3)ccc2N1	9.66%	
Clc1cccc(Cl)c1NC1=NCCN1	2.77%	
CCOC(=O)N1CCC(=C2c3ccc(Cl)cc3CCc3cccnc32)CC1	6.23%	
Nc1nc2c(ncn2COCCO)c(=O)[nH]1	1.42%	
Nc1ncnc2nc(-c3ccc(N4CCOCC4)nc3)cc(-c3cccc(Br)c3)c12	-11.6%	
C[C@]12CCC(=O)C=C1CC[C@@H]1[C@@H]2[C@@H](O)C[C@@]2(C)[C@H]1CC[C@]2(O)C(=O)CO	-4.33%	
CCOC(=O)C1=C[C@]2(CC)CCCN3CCc4c(n1c1ccccc41)[C@@H]32	6.91%	
CCCCNc1cc(C(=O)O)cc(S(N)(=O)=O)c1Oc1ccccc1	-4.82%	
Cc1[nH]c(=O)c(C#N)cc1-c1ccncc1	3.5%	
CCC(C)N(C)C(=O)c1cc2ccccc2c(-c2ccccc2Cl)n1 (stereo not given)	5.17%	
CN1CCN(CCCN2c3ccccc3Sc3ccc(C(F)(F)F)cc32)CC1	-7.29%	
